In the test the test system is VDR:RXRa (NR concentration 270 nM, RXRa partner concentration 90 nM). In words: PBM binding z-score (relative to random genomic background probes); higher = stronger binding; sequences stand for … in GC…GCGATTGACAGCGTAGAATGAAGG
On the procedure:
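Protein-binding microarray (Agilent 4x180K custom design, double-stranded 60-nt probes: 5' GC cap, 34-nt variable region, 24-nt constant primer region; full probe sequence given). Purified or IVT nuclear receptor:RXRα heterodimers (3:1 NR:RXRα, mostly 270:90 nM) or homodimers were incubated for 1 h in PBS with 2% milk and no ligand, then detected with Alexa488 antibodies. Fluorescence from o1-orientation probes (~5 replicates averaged) was converted to z-scores against 500 random hg19 background probes. Variable regions are seed direct-repeat (DR0–DR5) sites, all their single-nucleotide variants and half-site ablations.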
Regarding GCAGATAGGTAATACAAGGTGAAAGTCCGATTGT, the PBM binding z-score stood at 0.13. In the case of ATCTCTAGGTAAGACTCAGTTCTGTGAAGAACGC it was 0.069; in that of GATACAGGCTCAAGGCCAGAGTACGCGTATTGAT, -0.543; in that of TGAATGATGTTATAAGATCAGGGAACGTTGCAAA, -0.175. In the case of CCTATGAGTTGACCATAAGGGCAACCGAAGCTCG it was 0.81. AGAATGAGGTTGAGATCAGGGAAACAGAATACAT had a PBM binding z-score of 0.141.

As to TGAATGAGGTTAAAGATCAGGGAGCGTGGCGTCG, the PBM binding z-score is 1.74. In the case of CAGACTAGGTCACCGGAAGGTCAAAGTCCGCATG it was 5.78. The sequence TGTCAAAGTTCAAGGGTAACGTAAGTATCCACAC returned a PBM binding z-score of 4.26. Under CCGACTGGGGCAGAGGTTACCATACTCAGTACGA stands 0.52; under CGGACGAGGGCATGAGTTGATAGCAAATGCCGAT, 1.21. Under GATGCTAGGTCAGGTTGGTCAGCTAACGGGTACG stands 0.88.

Sequence AGAATGAGGGTAAGATCAGGGAAACAGAATACAT displayed a PBM binding z-score of -0.0914. Under AGAATGAGGTTATTAAGATCAGAGAATTGCGGTC stands 2.56; under ATCTCTTGGTAACCAAGTTCAGTGAATGCCGAAC, 2.38. Under AGTATGAGGTTATACGTAGATCAGGGAAGAAAGT stands 1.34; under AGTCAAAGTTCATCTAGGAAACGTAAGATATGCT, 4.66; under GGAACGAGGGCAAGGTTGATAGCATCTGTCGACG, 0.638. Under CCGACTGGGGCATACGGTTACCATAAGCCAGCCC stands -0.577; under ATCGAGAGGTCGTGAGGTGAGTATACAGAAAGGC, 3.3.

As to CGAACTAGGTCAGACCAGGACAGTGAAGGATGAT, the PBM binding z-score is 1.03. In the case of CAAACTAGGTCAACAGGTCAAAGTCCGCTTCCCG, the PBM binding z-score was found to be 4.87.

The sequence TCATATAGGTAAATCCTAGGTGAAAGTCCGATCT came in with a PBM binding z-score of 0.7. Turning to GCAGACTGGTGAAACGCAGGTAACTCAGGGTGGC, the PBM binding z-score was -0.985. Under ACTAGCAGGCCAAGTTTTGGTCACTCAAACAAAG stands -0.348. Under TCATATAGGTAAAAGGGGAAAGTCGGTGTGGTAA stands 0.861; under ATCTCTAGGTAAAGATAATTCAGTGAATGCAAAT, 0.0441; under ACAGACGGGTGAGTGAAGGTAACTCAGCTGGACG, -0.422. On to CCTACTGGGCCAAAAAGGTCATTGACGCCGATAA, for which the PBM binding z-score worked out at 4.36. Turning to TCTCCTAGGTCAACGATGGTCAGCTAATCTGCTA, the PBM binding z-score was 2.39. In the case of CCTGCTATGTCAATGGTCAGCTAAAGCAGCTCGC it was -0.397. Under TCTAGTTGGTCACGGAGGTCTCACACGACGGGTA stands 1.65. Under TCATATAGGTCAACAGGTGAAAGTCCGTAAGTTA stands 4.41.

In the case of CCTACTGGGCCATCCAGAGGTCATTGATCATATG, the PBM binding z-score came out at 4.12. Under GCTTACGGGTCAAAGGCTATAGCATGAATAGAAT stands 3.47; under CAAACTAGGTCATGAGGTCAAAGTCCGCTTCCCG, 6.08. In the case of TACACAGGGTCAAAGGCCAGAGTACGAATGTCGA, the PBM binding z-score was 4.89. In the case of TCTTGTAGATCCATAGAGGTTAAGAAAGTGCGCT it was 1.69; in that of ACGAGCAGGCCAAGGGTCACTCAAGATTAGTCCG, 2.72.

Take GCAGACAGGTGAAAAGCAGGTAACTCAGGGTGGC: the PBM binding z-score is -0.329.

Source of the values: the supplement of paper PMC6555819.
